These results are taken from PubChem BioAssay.

As usually defined, the inhibition is the change of the read-out against control, counted positive when it falls.

Where “and” joins values, the source holds several entries; their conditions need not be identical. Equal values may be shown once. Calls of active or inactive are those of the source.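 The calls were made as follows, unless noted: active = inhibition at or above 50% relative to wild type and mutant plate controls; inactive = inhibition below 50%.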

A short description of test [1]: inhibitors of TNFa-induced NFkB p65 translocation, primary screen, imaging, HUVEC, MLSMR starter and 10KST1 sets (AID 438;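 active = inhibition above 20% together with a positive visual image hit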;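 also: compound added about 3h40 before a 20 min TNFalpha stimulation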;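 as to inhibition: signal is the nuclear over cytoplasmic p65 intensity ratio per well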). The settings on record: HUVEC TNFa-induced p65 nuclear translocation; cell count: measured here: nuclei count (cytotoxicity indicator), at 2.08 µM; inhibition: at 2 µM, stronger effect = higher value, 0% TNFa-plus-vehicle, 100% no-TNFa wells.
A short description of test [2]: reduction of polyQ htt aggregates in cells – imaging, exon1htt(103Q)mCFP cells, high-content imaging, primary screen (AID 483;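 active = visual image review flags a hit and inhibition of aggregation exceeds 20%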;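 also: compound exposure lasted 3 days before fixation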;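 as to nuclei count: percent of the per-plate median nuclei count of sample wells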). The settings on record: exon1htt(103Q)mCFP cell line, aggregate imaging, at 2 µM; inhibition of aggregation: stronger effect = higher value; nuclei count: measured here: cell count, toxicity.
The nature of test [3]: endothelial E-selectin expression blockers – imaging, HUVEC, immunofluorescence, MLSMR starter and 10KST1 sets, primary screen (AID 487;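 active = visually confirmed hit in the image check and inhibition above 20%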;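 as to inhibition: signal is fraction of cell area covered by stained E-selectin grains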;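 as to nuclei count: 100% = median nuclei count of all wells on the same plate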). The settings on record: HUVEC TNFalpha-induced E-selectin immunofluorescence imaging, at 2 µM; inhibition: stronger effect = higher value; nuclei count: measured here: cell number, toxicity.
Test [4] can be described thus: Primary imaging screen for DUSP6 inhibitors that restore phospho-Erk in transfected HeLa cells, chemical complementation (AID 609;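 active = compounds giving at least 50% inhibition in the cell-based MKP-3 phosphatase rescue imaging test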;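 as to inhibition: phospho-Erk level distribution per well compared with pooled transfected vehicle control wells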). The settings on record: HeLa MKP-3 transfected, phospho-Erk imaging KS statistic, at 10 µM, cells stimulated with TPA for 15 min.
Test [5] addresses Dual specificity protein phosphatase 6 (Homo sapiens) (UniProt Q16828). The test is described as above. The settings on record: HeLa MKP-3 transfected, phospho-Erk imaging KS statistic; at 10 µM; stronger effect = higher value; cells stimulated with TPA for 15 min.
Test [6] has as its target Alpha-2C adrenergic receptor (Homo sapiens) (UniProt P18825). The test can be described thus: compounds altering alpha2C-coupled GIRK flux – cell-based, HEK293 alpha2C/GIRK1/2, thallium flux, primary screen (AID 624;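 active = fluorescence slope after compound addition differing from the mean of all screened samples at 99.7% confidence, in either direction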;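 also: slope of fluorescence ratio to pre-addition baseline per second over 15 to 24 s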). The settings on record: thallium flux BTC fluorescence, at 10 µM, actives lie on both sides.
A short description of test [7]: inhibitors of larval lipid processing in zebrafish, primary screen, whole organism, PED6 fluorescence, gall bladder and intestine (AID 686;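 active = a full or partial loss of lipid-probe fluorescence in the fish gall bladder, intestine or both, judged by eye; inactive = no fluorescence loss, or compound toxic to the fish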;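 also: larvae 5 to 7 days old with five fish per well; signal comes from phospholipase A2 cleavage of quenched PED6 carried via bile; overnight exposure to compound and PED6 before scoring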). The settings on record: Zebrafish larvae PED6 lipid processing, fluorescence scoring; screened at 20 µM (by protocol).
A short description of test [8]: loss of swimming-algae plug formation – whole organism, Chlamydomonas reinhardtii, WT vs cilia-less mutant, absorbance, 96-well, primary screen (AID 463189).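 Also: 0% = wild type cc124 cells in DMSO and 100% = ciliumless bld1 mutant cells.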 The settings on record: Chlamydomonas reinhardtii gravitaxis, OD600 absorbance, 2 days; at 10 µM; stronger effect = higher value.
The nature of test [9]: blockers of RIG-like receptor reporter activation – cell-based, Sendai virus stimulus, luciferase, 10K MLSCN set, TLR/RLR signaling modifier project, primary screen (AID 602276;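 active = inhibition at or above 50% at 10 µM; inactive = inhibition below 50%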;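 also: firefly luciferase from ISG56 promoter only with Renilla not read in this screen; 0% = Sendai virus plus DMSO and 100% = medium plus DMSO without virus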). Particulars: HEK293 RL24 IRF3 luciferase reporter, at 10 µM, stronger effect = higher value.
A short description of test [10]: TLR3 IRF3 reporter activation blockers – cell-based, poly I:C stimulus, luciferase, 10K MLSCN set, primary screen (AID 602277;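 active = inhibition of the reporter signal at or above 50%; inactive = inhibition below 50%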). The settings on record: HEK293-TLR3 RL24 IRF3 luciferase reporter, at 10 µM, stronger effect = higher value.
For test [11], the target named is Voltage-gated potassium channel subunit beta-2 (Rattus norvegicus) (UniProt P62483). The test can be described thus: inhibitors of rat Kvbeta2 reductase activity – biochemical, NADPH fluorescence, primary screen (AID 622;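 active = fluorescence slope higher than the sample average by over 3 SD, cut at about -0.22 in these data, passing the limit was not always enough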;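 also: slope of raw intensity against log time taken from 70 to 1610 s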). Particulars: recombinant KvBeta, 4-cyanobenzaldehyde reduction, at 10 µM, stronger effect = higher value.
Test [12] has the same target. In words: enhancers of rat Kvbeta2 NADPH turnover – biochemical, NADPH fluorescence, primary screen (AID 623;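 active = NADPH fluorescence slope more negative than the mean of all samples by about 3 SD, 99.7% confidence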;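 also: fluorescence intensity change per second fitted from 20 to 320 s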). Particulars: Recombinant KvBeta, NADPH fluorescence decrease slope, 10 min; at 10 µM; stronger effect = lower value.
Where [13] appears, read: measured here: cell density z-score.
Where [14] appears, read: measured here: nuclear c-Myc green intensity z-score.
[15] abbreviates: measured here: nuclear pErk red intensity z-score, stronger effect = higher value.

Voltage-gated potassium channel subunit beta-2 (Rattus norvegicus), sequence (P62483 whole entry, looked up): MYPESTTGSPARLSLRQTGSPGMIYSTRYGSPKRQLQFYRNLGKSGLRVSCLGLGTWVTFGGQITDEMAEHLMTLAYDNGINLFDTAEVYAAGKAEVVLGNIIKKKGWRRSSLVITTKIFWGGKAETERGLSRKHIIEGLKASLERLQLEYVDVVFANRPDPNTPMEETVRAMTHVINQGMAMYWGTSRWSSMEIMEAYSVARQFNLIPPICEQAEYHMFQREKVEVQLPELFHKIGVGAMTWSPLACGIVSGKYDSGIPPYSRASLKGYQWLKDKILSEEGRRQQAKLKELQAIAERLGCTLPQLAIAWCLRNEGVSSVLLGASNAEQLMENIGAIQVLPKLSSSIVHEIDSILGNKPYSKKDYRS
Dual specificity protein phosphatase 6 (Homo sapiens), sequence (Q16828 whole entry, looked up): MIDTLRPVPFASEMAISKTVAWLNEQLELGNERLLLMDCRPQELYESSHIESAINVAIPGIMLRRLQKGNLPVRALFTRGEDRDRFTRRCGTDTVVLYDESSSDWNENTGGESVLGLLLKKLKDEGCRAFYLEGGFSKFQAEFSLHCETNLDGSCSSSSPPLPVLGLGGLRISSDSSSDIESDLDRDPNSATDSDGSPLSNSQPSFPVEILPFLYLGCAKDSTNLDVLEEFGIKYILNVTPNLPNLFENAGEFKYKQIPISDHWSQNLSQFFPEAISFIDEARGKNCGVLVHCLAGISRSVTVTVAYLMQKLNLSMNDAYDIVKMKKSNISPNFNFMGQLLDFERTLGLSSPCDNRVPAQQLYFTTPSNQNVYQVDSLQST
Alpha-2C adrenergic receptor (Homo sapiens), sequence (P18825 whole entry, looked up): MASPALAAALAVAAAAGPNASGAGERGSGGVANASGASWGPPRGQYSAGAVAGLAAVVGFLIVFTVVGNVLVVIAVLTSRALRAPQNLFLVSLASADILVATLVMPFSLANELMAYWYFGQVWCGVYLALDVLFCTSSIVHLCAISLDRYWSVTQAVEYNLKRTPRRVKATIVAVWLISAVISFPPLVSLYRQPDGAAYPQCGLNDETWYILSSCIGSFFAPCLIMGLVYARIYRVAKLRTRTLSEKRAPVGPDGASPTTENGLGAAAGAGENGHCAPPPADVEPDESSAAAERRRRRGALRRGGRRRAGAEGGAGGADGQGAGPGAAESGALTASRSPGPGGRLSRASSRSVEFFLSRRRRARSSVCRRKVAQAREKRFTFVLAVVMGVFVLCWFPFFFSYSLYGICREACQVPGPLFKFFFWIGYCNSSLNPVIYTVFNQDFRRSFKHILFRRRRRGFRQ

Regarding `CC[C@H](C)C(=O)O[C@H]1C[C@@H](C)C=C2C=C[C@H](C)[C@H](CC[C@@H]3C[C@@H](O)CC(=O)O3)[C@H]21`, the cell count in [1] came to 724. For the same compound, the inhibition in [1] is -11.9% (inactive); in test [3] it was -93.9% (inactive); in test [5] it was 21.2% (inactive); in [8], 14.3% (inactive); in test [9] it was -4.78% (inactive); in test [10], 49.1% (inactive). Also, the inhibition of aggregation in test [2] was 0.4% (inactive). Moreover, the values for the nuclei count in test [2] and in test [3] were 105% and 122%, respectively. For the same compound, the z-score in [4] (setting [13]) was 0.18; in test [4] (setting [14]), -1.59; in test [4] (setting [15]) it was -0.22. Also, the slope in test [6] is 0.00586 (inactive). For the same compound, in test [7], the outcome was inactive.

In the case of `Cc1ccc(C2C3CN(C(C)C)CC=C3C(C#N)=C(N)C2(C#N)C#N)cc1` (stereo not drawn), the cell count in test [1] was 620. For the same compound, the inhibition in [1] was 0.1% (inactive); in test [3] it was -85.5% (inactive); in [5] it was 70.4% (inactive); in test [8] it was 8.92% (inactive); in [9], 22.9% (inactive); in [10], 22.3% (inactive). The results for the nuclei count in test [2] and in test [3] were 99.1% and 145%, respectively. Moreover, the z-score in test [4] (setting [13]) came to 1.72; in [4] (setting [14]), 2.35; in [4] (setting [15]), 0.446. For the same compound, the fluorescence slope in [11] was -0.33 (inactive). The NADPH fluorescence slope in [12] was -1.4e-05 (inactive). Moreover, the slope in [6] was -0.00688 (active). The call in test [7] was inactive.

In the case of `Cn1c(Cl)cnc1C1CC(=O)c2cc(Cl)ccc2O1` (stereo not drawn), the cell count in test [1] was 637. The inhibition in [1] is -11.8% (inactive); in test [3], -161% (inactive); in test [5], 15.9% (inactive); in test [8], -12.2% (inactive); in test [9], 16.5% (inactive); in test [10] it was 35% (inactive). For the same compound, the figures for the nuclei count in test [2] and in test [3] were 0.8% and 112%, respectively. Further, the z-score in test [4] (setting [13]) was -0.672; in test [4] (setting [14]), -0.603; in [4] (setting [15]), -2.4. For the same compound, the fluorescence slope in test [11] was -0.562 (inactive). The NADPH fluorescence slope in test [12] is -8.8e-06 (inactive). Besides, the slope in [6] is 0.00554 (inactive). Further, in test [7], the compound was called inactive.

In the case of `Cc1ccc(N(CC2=NCCN2)c2cccc(O)c2)cc1`, the cell count in test [1] is 561 and 534. Moreover, the inhibition in [1] was -6.5% (inactive) and 2.1% (inactive); in test [3], -44.6% (inactive) and -23.4% (inactive); in test [5] it was 5.79% (inactive); in test [8], 4.48% (inactive) and 1.6% (inactive) and -7.32% (inactive); in [9], 0.917% (inactive) and -3.85% (inactive); in [10], 21.2% (inactive) and 12.9% (inactive). Moreover, the inhibition of aggregation in test [2] was -6.5% (inactive) and -10.5% (inactive). The nuclei count is 106% and 78.7% in test [2]; 136% and 125% in test [3]. Further, the z-score in test [4] (setting [13]) is -1.49 and -0.829; in test [4] (setting [14]) it was 1.38 and 2.5; in test [4] (setting [15]), -0.739 and 1.17. Also, the fluorescence slope in [11] was -0.452 (inactive) and -0.478 (inactive). Also, in test [12], the NADPH fluorescence slope was -5.4e-05 (inactive) and -3.9e-05 (inactive). For the same compound, the compound was called inactive in test [7].

As for `CCCC(=O)Nc1ccc(OCC(O)CNC(C)C)c(C(C)=O)c1` (stereo not drawn), in test [1], the cell count is 693. Also, the inhibition in test [1] is -4.7% (inactive); in test [3] it was -70.6% (inactive); in test [5], 11.3% (inactive); in test [8], -6.41% (inactive); in test [9], 8.12% (inactive); in test [10] it was 27.1% (inactive). Also, in test [3], the nuclei count was 120%. Besides, the figures for the z-score in test [4] (setting [13]), in [4] (setting [14]) and in [4] (setting [15]) were -1.73, -0.994 and 0.31, respectively. Besides, the fluorescence slope in [11] was -0.492 (inactive). Further, the NADPH fluorescence slope in test [12] was 3e-05 (inactive). In addition, the slope in test [6] was 0.00505 (inactive). Further, the compound was called inactive in [7].
